# Bioassay records: PubChem BioAssay, several laboratories
# The list is not random: actives were taken first. Their share in the collection is about 8.9%.
# M1 antagonist – antagonists of rat M1 muscarinic receptor | B-score at 10 µM | CHO-M1 cells, Fluo-4 calcium, ACh EC80 antagonist mode; active compounds read low | actives 3.4% (n = 64,000) | P08482;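 active = calcium fluorescence response, raw or row-and-column corrected B-score, differing from the plate sample mean either way at a set confidence level, mostly lower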
# M1 agonist – M1 muscarinic receptor agonism; B-score at 10 µM; CHO-M1 cells, Fluo-4 calcium fluorescence, agonist mode; active compounds read high; actives 3% (n = 64,000);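 active = fluorescence rise, raw or as B-score row- and column-corrected plate score, outside the 99.7% band of its plate's samples, either direction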
# WNV NS2B-NS3 inh – inhibitors of West Nile virus NS2B-NS3 protease | P06935 | WNV NS2B-NS3 protease, fluorogenic substrate Ex360/Em465; active compounds read low | z-score (concentration not given with the values) | actives 0.18% (n = 65,000) | AID 577; in the data active = z-score below about -3
# Target sequence (P06935 1371-1501 limits assumed): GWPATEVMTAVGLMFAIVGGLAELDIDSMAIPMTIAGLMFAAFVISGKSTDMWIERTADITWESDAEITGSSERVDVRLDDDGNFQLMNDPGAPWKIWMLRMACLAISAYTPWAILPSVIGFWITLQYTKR
# Target sequence (P06935 1502-1679 limits assumed): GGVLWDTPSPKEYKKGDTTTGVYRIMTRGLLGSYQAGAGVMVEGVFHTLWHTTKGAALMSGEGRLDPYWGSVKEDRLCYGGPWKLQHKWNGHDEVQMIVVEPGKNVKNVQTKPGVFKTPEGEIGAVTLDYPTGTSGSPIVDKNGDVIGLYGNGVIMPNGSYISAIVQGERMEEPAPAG
# D1 allo mod – allosterically modulates the human D1 dopamine receptor; AID 641; HEK293 D1, CRE-luciferase, dopamine EC30 potentiation; actives deviate in either direction; P21728; B-score at 10 µM; actives 5.9% (n = 58,000);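 active = luminescence count or its row- and column-corrected plate score outside the 99.7% band of the plate's sample wells, on either side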
# mHtt clearance – compounds clearing mutant huntingtin protein; actives 0.42% (n = 47,000); inhibition, % at 1.5 µM; HeLa Exon1htt(103Q)mCFP, aggregate imaging; zero = plate's median compound well;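 active = inhibition of aggregate fluorescence above about 70%, also judged a hit by eye on the cell image, limit read from the data, passing the limit was not always enough; inconclusive = no rule stated for this call; inactive = not judged a hit on image review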;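 also: cells exposed to compound for three days before fixation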
# M1 antag conf – M1 muscarinic receptor (rat) antagonism, confirmed; shares compounds with M1 antagonist; CHO-M1 cells, Fluo-4 calcium, ACh EC80 antagonism; active compounds read low; calcium response (max-min fluorescence) at 10 µM; actives 43% (n = 1,700);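 active = calcium response below the same-plate mean of wells given acetylcholine alone at its 80%-effect dose, minus 3 SD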;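 also: raw fluorescence intensity difference in arbitrary instrument units and not normalized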
# mGluR4 antag – acts on human mGluR4 in M1 antagonist selectivity test; fluorescence response (max-min) at 10 µM; actives 0.9% (n = 1,700); CHO-mGluR4 calcium flux, Fluo-4 fluorescence, glutamate EC80; active compounds read low; AID 678; shares compounds with M1 antagonist;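 active = fluorescence response below the plate's average for near-maximal glutamate wells, less 3 SD of those wells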;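 also: raw unnormalized fluorescence span taken in the window right after glutamate addition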
# Starred values were filed as active, the others as inactive; ? = inconclusive; / = not tested or not shown.
SMILES,M1 antagonist,M1 agonist,WNV NS2B-NS3 inh,D1 allo mod,mHtt clearance,M1 antag conf,mGluR4 antag
O=C(c1ccco1)N1CCN(CC(O)COc2ccc3oc4ccccc4c3c2)CC1 (stereo not given),-2.23,2.09,-0.78,-0.0214,45.4,/,/
NC(=O)C1(N2CCCCC2)CCN(C(=O)CSc2nc(C(F)(F)F)cc(=O)[nH]2)CC1,-3.54*,-0.143,0.42,0.0959,-24.7,687,203
COc1cccc(OC)c1C(=O)N1CCN(Cc2ccccc2C(F)(F)F)CC1,-2.97*,-0.0384,1.01,3.26,0.0,540,200
COc1ccc(N2C(=O)C3CCCN3C2c2cccc(F)c2)cc1Cl (stereo not given),0.22,-0.35,-1.07,-0.0713,-69.6,/,/
CCOc1ccc(CN2CCNC(=O)C2CC(=O)OC)cc1 (stereo not given),-2.87*,-0.665,-0.94,0.154,15.5,657,255
Cc1ccc(S(=O)(=O)N2CCN(C(=O)CSc3nnc(-c4ccco4)o3)CC2)cc1,-2.99*,-0.604,0.86,-1.36,/,511,193
COc1ccc(-n2c(=O)c3c4c(sc3n3c(C)nnc23)CCCC4)cc1,1.02,0.048,-0.27,-0.723,-6.8,/,/
CCOc1ccc(C(=S)N2CCOCC2)cc1OC,/,/,/,/,-8.9,/,/
O=C(Nc1ccccc1Cl)c1cc(S(=O)(=O)N2CCCC(C(=O)O)C2)ccc1F (stereo not given),-3.48*,-0.0867,-0.22,-0.00754,/,529*,248
Nc1nc(CN2CCOCC2)cs1,-0.831*,-0.0129,-0.03,0.875,/,555,261
CCOCC(=O)Nc1nnc(C2CCCCC2)s1,0.179,-0.957,-0.3,-0.13,-90.8,/,/
CCOC(=O)C1=C(C)NC(=O)NC1c1ccc(N(CC)CC)cc1 (stereo not given),-3.12*,0.825,-1.34,1.23,?,391*,274
CCC(c1ccccc1)c1nc(-c2ccccn2)no1 (stereo not given),-6.03*,0.887,-0.09,-7.05*,/,621,239
CCOC(=O)c1oc2cccc(O)c2c1C,/,/,/,/,-16.2,/,/
C=CCOn1c(=O)c(=O)n(OCc2ccccc2)c2ccccc21,-2.58*,-0.28,-1.22,-0.00786,/,632,256
CCNS(=O)(=O)c1ccc(NC(=O)Cc2ccc(F)cc2)cc1,-5.5*,0.0564,-0.84,0.0811,/,561*,197
CCc1ccc(NC(=O)N(CCCN2CCOCC2)C(C)c2cc3cccc(OC)c3o2)cc1 (stereo not given),-0.257,-0.364,-0.86,0.0485,/,/,/
COCCCNC(=O)CS(=O)(=O)Cc1nc(-c2ccccc2C)oc1C,-3.04*,-0.977,-0.11,-0.522,/,665,255
Cc1ccc(N(C(=O)c2cccs2)C2C=CS(=O)(=O)C2)cc1 (stereo not given),0.384,1.58,0.09,/,21.3,/,/
O=C(CCSc1nc(-c2ccco2)cc(C(F)(F)F)n1)N1CCN(c2ccccc2)CC1,-3.82*,0.354,-0.18,-0.0358,-97.2,668,189
COc1ccc(/C(CC2(O)C(=O)Nc3ccccc32)=N\O)cc1 (stereo not given),-2.52*,0.366,0.65,/,/,585,233
O=C(Nc1cccc(S(=O)(=O)C(F)F)c1)c1ccc(Cl)c(S(=O)(=O)N2CCOCC2)c1,-2.24*,1.04,-0.7,-1.7,/,588,104*
CCOC(=O)CNc1c(-c2ccc(O)cc2)nc2ccccn12,-0.129,1.86,1.23,0.204,/,/,/
CCOc1ccc(NC2=NC(C(=O)NCc3ccccc3)CC(=O)N2)cc1 (stereo not given),0.494,-0.655,-1.2,-0.236,/,/,/
Cc1cc(C(=O)CSc2nnc(-c3cccs3)n2Cc2ccccc2)c(C)n1C,0.201,-0.0329,0.34,-0.452,20.0,/,/
SMILES,M1 antagonist,M1 agonist,WNV NS2B-NS3 inh,D1 allo mod,mHtt clearance,M1 antag conf,mGluR4 antag
CCN1CCCC1CNC(=O)CSCc1nc(-c2ccccc2C)oc1C (stereo not given),-3.66*,-0.299,2,-1.53,-8.8,308*,242
COc1ccc(C(C(=O)OC(C)CN(C)C)c2ccccc2)cc1 (stereo not given),-2.97*,-0.142,0.08,-0.5,-9.8,333*,214
CCOC(=O)c1ccc(Oc2c(C)oc3c(CN4CCN(C)CC4)c(O)ccc3c2=O)cc1,-4.39*,-0.187,2.1,/,-0.1,405*,250
CSc1cccc(NC(=O)CSc2nc3ccccc3o2)c1,-3.27*,-0.0116,2.28,0.101,-45.6,577,272
CCOC(=O)N1CCN(C(=O)c2ccc3c(c2)ncn3C2CCCC2)CC1,-2.28*,1.55,-1.07,0.523,15.0,438,211
COCC(COCCCNC(=O)Nc1ccc(Br)cc1)OC (stereo not given),-1.58*,-0.336,2.32,-0.362,/,553,214
Cc1ccc(S(=O)(=O)NC2=NCN(C3CCN(Cc4ccccc4)CC3)CN2)cc1,-3.2*,0.586,-0.55,-0.291,/,449,201
COc1ccc(-c2cc(C(F)(F)F)nc(SCCC(=O)N3CCN4CCCC4C3)n2)cc1 (stereo not given),-3.36*,0.0663,0.03,-0.533,47.9,310*,248
CC(=O)Nc1ccc(S(=O)(=O)NCc2ccc(C(=O)NCc3ccc4c(c3)OCO4)cc2)cc1,0.448,-0.0127,1.28,-0.346,61.3,/,/
CCOc1cc(C(=O)NC(C)c2ccncc2)cc(OCC)c1OCC (stereo not given),-0.736,-0.0767,-0.99,-0.96,/,/,/
CCn1c(=N)n(CC(=O)c2ccco2)c2ccccc21,-4.02*,-0.0879,0.16,-1.03,-26.1,471,223
CC(=O)Nc1ccc(S(=O)(=O)N2CCN(c3nc(NC4CCCC4)c4ccccc4n3)CC2)cc1,-2.81*,0.169,-0.11,/,/,514*,239
CCC(C)(C)n1nnnc1CN1CCN(C(c2ccccc2)c2ccccc2)CC1,/,/,/,/,61.1,/,/
COCCn1c(SCc2cccnc2)nnc1-c1ccco1,-3.03*,0.000219,-0.65,-0.326,-24.8,664,234
CC12CNCC(C)(CN(C(c3ccccc3)c3ccccc3)C1)C2,/,/,/,/,25.6,/,/
CCOC(=O)Cc1c(C)nc2c(-c3cccc(Br)c3)c[nH]n2c1=O,0.0559,-1.7,0.07,0.169,/,/,/
Clc1ccccc1CSc1ncn(-c2ccccc2)n1,/,/,/,/,17.5,/,/
Cc1oc(-c2cccc(Cl)c2)nc1CN1CCCC(C(=O)NC(C)c2ccc3c(c2)OCCO3)C1 (stereo not given),-0.944*,1.3,-0.22,/,/,509,244
O=C(c1ccc(CNc2c(N3CCCC3)c(=O)c2=O)cc1)N1CCc2ccccc2C1,0.375,0.0186,0.06,0.0139,-37.9,/,/
CC(C)(C)NC(=O)Cn1c(=O)oc2cc(S(=O)(=O)N3CCc4ccccc43)ccc21,-2.38*,-0.089,-0.36,-0.709,10.0,588,245
CCN(CC)CCCN1C(=O)C(=O)/C(=C(/O)c2cnn(-c3ccccc3)c2C)C1c1ccncc1 (stereo not given),-0.00695,-0.309,-1.01,-0.158,-32.9,/,/
CCCn1c(NC(=O)C2CCN(S(=O)(=O)c3cccs3)CC2)nc2ccccc21,-1.26,-0.395,1.31,-0.432,-0.1,/,/
CC(=O)Nc1ccc(NC(=O)CN(C)CCC#N)cc1,/,/,-0.96,-0.00013,/,/,/
